Inconclusive results are not listed. The source made the active and inactive calls. Unless noted, how the calls were made is not given here.
Key:
[1] = qHTS profiling of the MIPE4 collection as inhibitors of Plasmodium falciparum (3D7) proliferation (AID 743344);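 further: scaled between DMSO vehicle wells and 0.29 µM artemisinin as full inhibition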; conditions: P. falciparum 3D7 in erythrocytes, SYBR Green DNA fluorescence, 72 h; at 28.5 µM unless noted
Procedure, shortened: (§1)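 Erythrocytes infected with P. falciparum (0.3% parasitemia, 2.5% hematocrit) incubated with compounds 72 h at 37 C, 5% CO2. Lysis with saponin/Triton buffer containing SYBR Green I, overnight at room temperature in the dark; DNA fluorescence (485/535 nm) normalised to 0.29 uM artemisinin and DMSO.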

[2] = qHTS profiling of the MIPE4 collection as inhibitors of Plasmodium falciparum (DD2) proliferation (AID 743345); conditions: P. falciparum Dd2 in erythrocytes, SYBR Green DNA, 72 h; at 28.5 µM unless noted
Procedure, shortened: as §1

[3] = qHTS profiling of the MIPE4 collection as inhibitors of Plasmodium falciparum (DD2) proliferation (Rep 2) (AID 743346); conditions: P. falciparum Dd2 in erythrocytes, SYBR Green DNA, 72 h; at 28.5 µM unless noted
Procedure, shortened: as §1

[4] = qHTS profiling of the MIPE4 collection as inhibitors of Plasmodium falciparum (HB3) proliferation (AID 743347);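 further: plate controls were DMSO vehicle wells for no effect and artemisinin wells for full effect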; conditions: P. falciparum HB3 in erythrocytes, SYBR Green DNA, 72 h; at 28.5 µM unless noted
Procedure, shortened: as §1

[5] = High-throughput drug toxicity screening in the BPDCN cell line Gen2.2 (AID 1224824); conditions: Gen2.2 BPDCN cells; at 45.8 µM (top of the series) unless noted;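 further: cells exposed to compounds for 48 h before reading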
Procedure, shortened: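 Readout is ATP luminescence from Gen2.2 cells after two days of drug exposure in serum-containing medium at 37 °C. Values express percent activity, with vehicle defining full signal and 9.2 uM bortezomib defining zero.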

[6] = High-throughput drug toxicity screening in the BPDCN cell line Cal-1 (AID 1224825); conditions: Cal-1 BPDCN cell viability, qHTS; at 45.8 µM (top of the series) unless noted
Procedure, shortened: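 Cal-1 cells, 500 per well in phenol-red-free RPMI with 10% FBS, exposed to compounds for 48 hours at 37C, 5% CO2. Viability read by CellTiter-Glo luminescence; percent activity normalized to DMSO (100%) and 9.2 uM bortezomib final (0%).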

[7] = qHTS assay for measurement of the activity of small molecule inhibitors on Zika virus induced Caspase-3 activity in human iPSC derived neural progenitor cells (hNPCs) (AID 1224857; active means well fitted curve in the direction sought with a large enough effect; an effect the other way counts as inactive or inconclusive; further: % of control where 0% means no effect; nearly all actives have a fitted effect of over 65% in size)
Procedure, shortened: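 Cells were plated at 350 per well and grown 16 to 20 hours. Compound pretreatment lasted one hour, after which ZIKV (2 FFU/cell) was added for 6 hours. Percent inhibition was normalized between uninfected and infected controls.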

[8] = qHTS assay for measurement of the activity of small molecule inhibitors on Zika virus induced Caspase-3 activity in human astrocytoma cells (AID 1224859; active means well fitted curve in the direction sought with a large enough effect; an effect the other way counts as inactive or inconclusive;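 further: plate controls were ZIKV-infected untreated cells for no effect and uninfected cells for full effect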)
Procedure, shortened: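 Percent inhibition of virus-induced caspase-3/7 signal is calculated against uninfected and ZIKV-infected control cells. Cells are SNB-19, infected at 2 FFU/cell for 6 h after 1 h compound exposure.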

[9] = qHTS Screen of the MIPE 4.0 Collection Against Ewings Sarcoma (RDES) (AID 1259252; active means well fitted curve in the direction sought with a large enough effect; an effect the other way counts as inactive or inconclusive; further: nearly all actives have a fitted effect of over 35% in size; further: potency means the concentration at half of the fitted maximal effect)
Procedure, shortened: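 Log-phase cells in RPMI with 5% FBS attached for 4 h, then received compounds as a titration for 48 h at 37C, 5% CO2. Viability was read by CellTiter-Glo luminescence and normalized to DMSO and no-cell wells.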

[10] = qHTS profiling for inhibitors of Plasmodium falciparum (3D7) proliferation (AID 743322);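 further: infected erythrocytes exposed to compound for 72 h before lysis; 100% = DMSO vehicle wells and 0% = 0.29 µM artemisinin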; conditions: P. falciparum 3D7 proliferation; at 28.7 µM (top of the series) unless noted
Procedure, shortened: as §1

[11] = qHTS profiling for inhibitors of Plasmodium falciparum (DD2) proliferation (AID 743323); conditions: lower = more inhibition; at 28.7 µM (top of the series) unless noted
Procedure, shortened: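 P. falciparum Dd2-infected erythrocytes (0.3% parasitemia, 2.5% hematocrit) exposed 72 h at 37 C, 5% CO2. Lysis with SYBR Green, overnight at room temperature, fluorescence 485/535 nm; normalized to 0.29 uM artemisinin and DMSO.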

[12] = qHTS profiling for inhibitors of Plasmodium falciparum (HB3) proliferation (AID 743324; active means well fitted curve in the direction sought with a large enough effect; an effect the other way counts as inactive or inconclusive;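 further: 100% = DMSO vehicle wells and 0% = artemisinin-treated control wells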); conditions: Plasmodium falciparum HB3 blood-stage proliferation; at 28.7 µM (top of the series) unless noted
Procedure, shortened: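 P. falciparum HB3 grown in erythrocytes (0.3% parasitemia, 2.5% hematocrit final) with compound for 72 h at 37 C, 5% CO2. Parasite DNA detected by SYBR Green after saponin/triton lysis overnight; normalized to 0.29 uM artemisinin and DMSO.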

Row | SMILES | parasite growth, % of DMSO control [1] | parasite growth remaining, % of DMSO control (lower = more inhibition) [2] | parasite growth, % of control (lower = inhibition) [3] | growth, % of control [4] | cell viability, % of control (lower = more cytotoxic) [5] | viability (% of control) [6] | Potency [7] | Potency [8] | Potency [9] | remaining parasite growth % (stronger effect = lower value) [10] | activity, percent of control [11] | remaining proliferation (% of control), lower = more inhibition [12]
1 | CC(=O)OCC(=O)[C@@]1(O)CC[C@H]2[C@@H]3CCC4=CC(=O)C=C[C@]4(C)[C@@H]3[C@@H](O)C[C@@]21C | 77.8% | 102% | 81.3% | 80.7% | 165% | 58.1% | inactive | inactive | inactive | – | – | –
2 | Fc1ccc(CNc2ncnc3ccc(F)cc23)cc1 | 300% | 90.6% | 117% | 630% | 91.2% | 93.2% | inactive | inactive | 13.2 µM (active) | – | – | –
3 | O=C1CN2Cc3c(ccc(Cl)c3Cl)N=C2N1 | 82.8% | – | 85.1% | 85.4% | 198% | 96.9% | inactive | inactive | 23.5 µM (active) | 87% | 93.4% | 46.3%
4 | CO[C@H]1C=CO[C@@]2(C)Oc3c(C)c(O)c4c(O)c(c(C=NN5CCN(C)CC5)c(O)c4c3C2=O)NC(=O)C(C)=CC=C[C@H](C)[C@H](O)[C@@H](C)[C@@H](O)[C@@H](C)[C@H](OC(C)=O)[C@H]1C | 5.51% [at 5.51 µM] | 11.4% [at 5.51 µM] | 10.3% [at 5.51 µM] | 3.06% [at 5.51 µM] | 73% [at 15.3 µM] | 41.4% [at 15.3 µM] | inactive | inactive | inactive | – | – | –
5 | CC(=O)OCC(=O)[C@@]12OC(C)(C)O[C@H]1C[C@H]1[C@@H]3C[C@H](F)C4=CC(=O)C=C[C@]4(C)[C@@]3(F)[C@@H](O)C[C@@]12C | 51.9% | 82.3% | 35.9% | 61.2% | 76.3% | 56.5% | inactive | inactive | inactive | – | – | –
6 | CC[C@H](NC(=O)[C@H](C)NC)C(=O)N1C[C@@H](O)C[C@H]1Cc1c(-c2[nH]c3cc(F)ccc3c2C[C@H]2C[C@H](O)CN2C(=O)[C@H](CC)NC(=O)[C@H](C)NC)[nH]c2cc(F)ccc12 | 4.9% | 8.23% | 6.15% | 6.85% | 19.2% | 7.23% | inactive | inactive | inactive | – | – | –

From PubChem BioAssay (NCATS)
